From PubChem BioAssay
An excerpt weighted towards active compounds, which were near 1.1% of everything screened.
Apoferritin bind – binds horse apoferritin like a general anesthetic | 0.074% of 350,000 active | apoferritin/1-aminoanthracene competitive binding, fluorescence | Potency, µM (highest dose often 77.5 µM), inactives show at the top dose activity change, negative = displacement, actives largely listed as inhibitors | P02791 | AID 485281; further: on the % scale 0 is the no-effect control and ±100 the full control effect; nearly all actives have a fitted effect of over 20% in size
Target sequence (P02791 2-175 limits assumed): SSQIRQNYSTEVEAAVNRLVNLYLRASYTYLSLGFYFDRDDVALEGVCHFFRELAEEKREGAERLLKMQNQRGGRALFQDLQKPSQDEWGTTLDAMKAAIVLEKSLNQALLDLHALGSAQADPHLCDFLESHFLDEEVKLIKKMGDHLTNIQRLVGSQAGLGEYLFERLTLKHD
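Horse-spleen apoferritin (10 uM) in 50% saturated 1-aminoanthracene in PBS was incubated 10 min at room temperature with compound. Fluorescence (ex 380, em 535 nm) was normalized to free and bound 1-AMA, with concentration-response fitted by a four-parameter Hill equation.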
12-LOX inh – ALOX12 (human) lipoxygenase inhibition | P18054 | purified 12hLO, xylenol orange hydroperoxide absorbance | Potency, µM (series often up to 108 µM), inactives show top-dose activity change, negative = inhibition, most hits filed as inhibitors | 1.1% of 580,000 active | AID 1671190; further: on the % scale 0 is the no-effect control and ±100 the full control effect
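Purified human 12hLO (150 nM final) in 25 mM Hepes, 0.01% Triton X-100, pH 7.0 was preincubated 15 min at room temperature with compound. Then 40 uM arachidonic acid was added, 30 min. Hydroperoxide was read by Fe-XO absorbance ratio 573/405 nm.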
Glioma ERSR ind – induces the endoplasmic reticulum stress response in human glioma cells; U87-MG GRP78 promoter luciferase reporter, 16 h; Potency, µM, without a hit: at the top dose activation, hits mostly activators; 0.02% of 420,000 active; further: series mostly up to about 76 µM; % of control where 0% means no effect; nearly all actives have a fitted effect of over 35% in size
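Stably transfected U87-MG glioma cells carrying a GRP78-based luciferase sensor; 16 h compound incubation. Luminescence end-point read 10 min after Bright-Glo addition at room temperature.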
Chronic BCR inh – chronic active BCR signaling inhibition. ABC-DLBCL IkBa-CBG/CBR reporter, luminescence ratio, 4 h. Potency, µM (doses to about 46.1 µM), for the others: at the highest dose activity change, negative = inhibition, actives largely listed as inhibitors. 0.05% of 340,000 active; active means well fitted inhibition curve with a large enough effect in the signal ratio, with a control signal flat, not every such curve was filed as active; inconclusive means small, poorly fitted or top-dose-only effect, or effect the other way, or a change in a side signal; the % refers to the signal ratio;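 further: plate controls were basal doxycycline-induced cells for no effect and cells given 10 µM MG132 for full effect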
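Compounds up to 46 uM were incubated four hours with TMD8 cells whose green CBG68 luciferase is fused to IkappaBalpha; red CBR luminescence normalised the signal, and concentration-effect curves were fitted to fusion, red and ratio data.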
An asterisk follows results filed as active; i = inactive; ? = inconclusive; . = no result given; ! = a repeat was not active; [ ] = remark or other dose. Unless noted, the call rests on the fitted dose curve; in most records, active means well fitted curve in the direction sought with a large enough effect; inconclusive means small, poorly fitted or top-dose-only effect, or another doubt; inactive means no such curve, though single readings can be large; an effect the other way counts as inactive or inconclusive. Potency means the concentration at half of the fitted maximal effect.

SMILES | Apoferritin bind | 12-LOX inh | Glioma ERSR ind | Chronic BCR inh
CCOCCOC(=O)c1nc2ccccc2nc1Nc1ccc(Cl)cc1 | . | 10µM* | . | .
CCCC1=[N+](CC(=O)c2ccccc2)CCn2c(C)ccc21 | -13.2% | -16.9% | 0.5% | 5.9%
CC(C)c1ccc(/C=C/C(=O)NC(=S)Nc2ccc(CN3CCOCC3)cc2)cc1 | ? | 39.8µM* | -3.5% | ?
Cc1ccc(C(=O)N2CCC3(CC2)NC(=O)N(c2ccccc2Cl)N3)cc1C | . | 1.26µM* | . | .
NC(=S)NN=C1CSSC1 | . | . | 35.5µM* | .
Cc1ccc(CN(C(=O)c2ccccc2)c2ccccn2)o1 | -17.3% | -7.1% | -2.0% | .
Cc1ccc(C(=O)N(Cc2ccco2)C2CC2)o1 | . | -52.5% | . | .
Cc1cc(F)ccc1-c1cccc(COc2cnc3c(ccn3CC(=O)O)c2)c1 | . | -18.5%[176 µM] | . | .
Cc1cc(C)c2nc(Cl)c(CN(Cc3ccco3)C(=O)Nc3ccccc3C)cc2c1 | -4.8% | 7.3% | -2.6% | -1.8%
COCCNC(=O)CC(c1ccc(Cl)cc1)c1c[nH]c2ccc([N+](=O)[O-])cc12 (configuration not stated) | . | 7.08µM* | . | .
O=C(Nc1ccc(F)cc1F)c1cc(-c2ccc[nH]2)n[nH]1 | . | 11.2µM* | . | .
CCOc1cccc(C(=O)NC(=S)Nc2ccc3c(c2)OCCO3)c1 | -23.3% | 15.8µM* | 3.4% | ?
CCS(=O)(=O)c1ccc2oc(SCC(=O)NC3CCCC(C)C3C)nc2c1 (configuration not stated) | 50.1µM* | 0.0% | -5.1% | ?
Cc1ccc2oc(C(=O)NCC3(c4ccccc4)CC3)cc(=O)c2c1 | . | 2.3% | . | .
Cc1cc(C)cc(NC(=O)Cc2csc(COc3cccc(C)c3)n2)c1 | -15.9% | 50.1µM* | -3.2% | .
COc1cccc(-c2cccc(COc3cnc4c(ccn4CC(=O)O)c3)c2)c1F | . | 50.1µM* | . | .
COc1ccc(C(=O)NC(=S)NNC(=O)c2ccc(NC(C)=O)cc2)cc1Br | -3.7% | 12.6µM* | -1.6% | -3.7%
CCN(CC)C(=O)C1CCN(Cc2cccc(OCc3ccccc3)c2)CC1 | ? | ? | -0.8% | -2.2%
Cc1ccccc1/C=N/NC(=O)c1ccc(C(C)(C)C)cc1 | . | -5.9% | . | .
Cc1ccc(NC(=S)N/N=C/c2c(C)[nH]c3ccccc23)cc1 | 18.2% | 31.6µM* | 1.8% | ?
CCCCN1CCCCC1CNc1ccc2nnnn2n1 (configuration not stated) | . | -2.2% | . | .
CCCCc1ccc(-c2ccc(C#N)cc2)nc1 | . | -49.9% | . | .
CCCCCCCCCCS(=O)(=O)N/N=C/c1ccccc1[N+](=O)[O-] | . | -1.0% | . | .
Cc1sc(NC(=O)CC(C)(C)C)c(C#N)c1C | . | 12.6µM* | . | .
Cc1nc2scc(-c3ccccc3)c2c(=O)n1N | -19.6% | 1.4% | 0.1% | 5.2%
SMILES | Apoferritin bind | 12-LOX inh | Glioma ERSR ind | Chronic BCR inh
COc1cc(/C=N/n2cc(-c3ccccc3)[nH]c2=S)cc(OC)c1O | -12.2% | 12.6µM* | -1.2% | 9.8%
CCC(C)(C)C1CCc2c(sc(N)c2C#N)C1 (configuration not stated) | . | 28.2µM* | . | .
CCOC(=O)c1c(NC(=S)NNS(=O)(=O)c2ccc(Br)cc2)sc2c1CCCCC2 | 6.9% | 31.6µM* | -2.5% | -4.2%
Cc1ccc(CSc2nnc(COc3ccc(Cl)c(C)c3)n2C)cc1 | . | -20.0% | . | .
O=C(CC1(O)C(=O)N(CN2CCOCC2)c2ccccc21)c1ccc(F)cc1 (configuration not stated) | . | 24.7% | . | .
O=C(CN(CC(=O)Nc1ccc(Br)cc1)CC(=O)Nc1ccc(Br)cc1)Nc1ccc(Br)cc1 | . | 11.2µM* | . | .
CCN(CC)CCCNc1nc(-c2ccccc2)nc2ccccc12 | 4.0% | ? | -2.7% | 2.6%
COc1cc(Cl)cc2cc(C(=O)N3CCOCC3)c(=O)oc12 | . | 3.3% | . | .
COc1ccc(-c2cn(-c3ccc(C)c(C)c3)c(=S)[nH]2)cc1OC | -0.5% | 28.2µM* | 0.3% | ?
COCC1CN(S(=O)(=O)c2ccc3c(c2)CCCC3)CC12CCNCC2 (configuration not stated) | . | 33.3% | . | .
Cc1nc2cc(NC(=O)COc3cc(C(C)C)ccc3C)ccc2o1 | . | -4.5% | . | .
CN(C)c1ccc(-c2cncnc2-n2ccnc2)cc1 | . | 39.8µM* | -4.8% | .
COc1ccc(NC(=O)c2cc(-c3ccc[nH]3)n[nH]2)c(OC)c1 | . | -4.7% | . | .
Cn1cc(/C=C(\NC(=O)c2ccco2)C(=O)NCCO)c2ccccc21 | . | 0.9% | . | .
Cc1ccccc1C(=O)N1CCC2(CC1)OCC(C(=O)N1CCCC1)N2C(=O)c1ccc(F)cc1 (configuration not stated) | . | 83.8% | . | .
Cc1cc(C(=O)N2CCCC(c3noc(COc4ccccc4)n3)C2)nn1C (configuration not stated) | . | 30.7% | . | .
CCOc1ccc(S(=O)(=O)N2CCN(Cc3ncc(-c4ccccc4)o3)CC2)cc1 | . | 8.8% | . | .
Cc1ccccc1CCNC(=O)Cn1ncc2ccccc2c1=O | . | 22.7% | . | .
O=C(Nc1cc(=O)[nH]c2nc(C(F)(F)F)nn12)c1ccc(Cl)cc1Cl | . | 25.1µM* | . | .
COc1ccccc1-c1nnc(SC(C(=O)N2CCOCC2)c2ccccc2)n1C1CCCCC1 (configuration not stated) | . | 7.0% | . | .
Cc1cc(C(=O)CSc2ncnc3ccccc23)c(C)n1CC(F)(F)F | . | -27.7% | . | .
O=C(Nc1ccc2nc(N3CCN(C4CCCCC4)CC3)cc(C(=O)O)c2c1)c1ccc(Cl)cc1 | . | 12.6µM* | . | .
N#Cc1cccc(CNCC(c2ccccc2)N2CCCC2)c1 (configuration not stated) | . | 6.4% | . | .
O=[N+]([O-])c1ccccc1/C=N\N1CCN(Cc2ccccc2Cl)CC1 | -9.9% | 140.5% | 3.4% | 0.2%
Cc1cccc(OCC2(CNCc3c(C)noc3C)C[C@@H](O)[C@@H](O)C2)n1 (some centres not stated) | . | 31.6µM* | . | .
SMILES | Apoferritin bind | 12-LOX inh | Glioma ERSR ind | Chronic BCR inh
CCCN1C(=O)/C(=C/c2ccc(C)o2)SC1=Nc1ccc(OCC)cc1 | -18.8% | ? | -1.9% | 0.7%
CCCCn1c(=O)[nH]c(=O)c2c1nc(CSc1nccn1-c1cc(C)cc(C)c1)n2C | . | 2.3% | . | .
O=C(c1ccncc1)N(CCc1ccccc1)Cc1cccs1 | . | -6.4% | . | .
Cc1ccncc1-c1c(C)nn2c1N(Cc1cccc(O)c1)CCC2 | . | 31.6µM* | . | .
CCOc1ccc(Br)cc1C1C(C#N)=C(N)Oc2cc3c(cc21)OCO3 (configuration not stated) | . | 7.08µM* | . | .
O=C(Cc1ccc(F)cc1)N1CCC(c2nn(-c3ccc(Cl)cc3)c(=O)[nH]2)CC1 | . | 28.2µM* | . | .
COc1ccc(C(=O)NC(=S)NNC(=O)c2ccncc2)cc1Br | . | ? | -3.4% | -12.3%
Cc1cc(N2C(=O)C(O)=C(C(=O)c3cc4ccccc4o3)C2c2ccc(Cl)cc2)no1 (configuration not stated) | -9.3% | 39.8µM* | 1.0% | 9.4%
O=C(O)CNS(=O)(=O)c1ccc2c(c1)C(=O)c1cc(S(=O)(=O)NCC(=O)O)ccc1-2 | -1.2% | 0.0% | -3.4% | 4.1%
CCCN(CC(=O)Nc1ccccc1C)C(=O)c1cc2ccccc2oc1=O | . | 12.6µM*! | -1.5% | .
Cc1ccccc1NC1(c2nnnn2-c2ccccc2)CCCC1 | . | -26.3% | . | .
O=[N+]([O-])c1cnc(NS(=O)(=O)c2ccccc2[N+](=O)[O-])s1 | . | 39.8µM* | . | .
O=C(c1ccc(-c2ccccc2)cc1)c1cc2ccccc2o1 | . | 40.0% | . | .
CC(C#N)OC(=O)c1ccccc1C(=O)c1cccs1 (configuration not stated) | . | 34.0% | . | .
CC(OC(=O)c1cc(=O)[nH]c2ccccc12)C(=O)N1CCCCCC1 (configuration not stated) | . | -7.4% | . | .
O=C(CC(c1ccc(F)cc1)c1cn(Cc2ccccc2)c2ccc([N+](=O)[O-])cc12)N1CCOCC1 (configuration not stated) | . | 13.0% | . | .
O=C(CSc1n[nH]c(-c2ccccc2)n1)c1ccc(O)c(O)c1 | -17.9% | 2.51µM* | -0.7% | ?
